Laboratory results reported in the supplement of paper PMC11417369.
Whole data set: some 25,000 sequences, median “ln(normalized median fluorescence intensity)” near 7.1, cut for the highest 2% near 10. The list comes from a sample in which the highest values are over-represented; it also holds similar and randomly drawn sequences.

The sequences below were run on PfSIP2 AP2 domain 1 (GST-tagged) (assay: gcPBM binding intensity (ln(normalized median fluorescence intensity)); higher = stronger DNA binding).
Method in brief: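 After 1 h on an Agilent 4 × 180k array of primer-extended double-stranded 36-bp intergenic genomic probes and negative controls, bound GST-tagged P. falciparum DNA-binding domains were detected with Alexa488 anti-GST antibody and scanned at 488 nm. The domains had been expressed in E. coli, and binding took place in 1× PBS with 1% milk, 0.2 mg/ml BSA, 0.5% salmon testes DNA and 0.03% Triton X-100. Binding intensity is the highest Masliner-normalised natural-log median intensity across replicate spots of either probe orientation.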

Sequence | gcPBM binding intensity (ln)
TAATATAATGATGCAGTGCATATGTTAAAATGAAAA | 8.72
AGGATATAAAGTTGTGCATGTCAAGTGCACCGTATT [TGCATGCA_site451] | 12.2
AATATACATAACAAGGTGCAAAAAATATTGTTCATA [GTGCAC_site9499] | 10.9
ATAATAAAAAAAAATGCACACATATATATATATATA [CACACA_site8766] | 9.29
TATATAAAAAATAGGTGGTCAACTTAAATATTTTAT [XGTACX_site4495] | 7.16
AAAAAAAAAAAAAAAAAAATATATTATATATATATA [XGTACX_negctrl_site467] | 9.19
TTATTTACTTATTGCACACATATAAAATATATTTAT [CACACA_site3101] | 7.74
ACAAAATAAACCACGTGTACAAATTTATAATGTGTA [XGTACX_site1153] | 7.21
AATAATAATAGAAACACACACACATTTTTAAGAATA [CACACA_site6692] | 6.74
GGTAGAAAATCAGTTAAACACACACCGAAAAAAAAA [CACACA_site8934] | 7.24
ATCATATATTATTTATGTACTTATTTATAATAATAT [XGTACX_site8257] | 7.06
TATTTATGCACGCGTGCACACACATATGAAAAAAGG [CACACA_site9090] | 10.4
CATATAAATATTTGTGCACACAATTATTAATAATTA [CACACA_site3884] | 9.35
CATTTTATTCTATATGCATGTTAAAAAATGTGTTGA [TGCATGCA_site128] | 7.12
TACGTTGTATATTTTTGTACATATTGAATTACAAAA [XGTACX_site5906] | 6.95
CACGCGCACCAACACACACACACACCCATATATATA [CACACA_site2204] | 10.6
ATATCAAATAATTTAGTGCACTTTTTTTTTTCTTTT [GTGCAC_site9629] | 10.4
ATGTTAATTAATGAGGTGCATTGAATATTTCAATAA | 10.6
GAAAAATTAAAAATAACACACACATATATATATTTA [CACACA_site8896] | 6.98
ACATACATATGTAAATGTACAAAATATCCATAGATT [XGTACX_site2782] | 6.81
ATATATAATAATTGTAGTACAATTAATAAATAAAAT [XGTACX_site3840] | 7.08
AGGATTATATATTAATGTACCCGCGTTAATTTTTTT [XGTACX_site2878] | 6.82
TCAAAAGAATAATTGGTGCAAATTATATAATATAAT [GTGCAC_site9804] | 10.2

Sequence | gcPBM binding intensity (ln)
TATTATATTCTGCTTACACACATATATATATATATA [CACACA_site3060] | 9.32
AAATAAAAAGGGTGCACACAAAAATATATATATATA [CACACA_site1728] | 12.4
AGAAAGGTGGTATTAAAAGAATAACCTATGAATAAA [GTGCAC_negctrl_site325] | 6.79
ATTACATACGAGCACACGTAAAAGTATAATATAAAA [GTGCAC_negctrl_site446] | 6.94
ATTAACTATCATAACACACACAGTAGACATATTTTT [CACACA_site1822] | 7.04
TAAATATAGGGTAATAGTACATAATTATATTCTTTT [XGTACX_site3883] | 6.76
TAAAAAATTAATAAAGTGCATAAATATTACAATATT | 8.14
AAAATAAATAAATATACACACCATATATATATTTTT [CACACA_site5573] | 6.88
CATAAGAAAATAAAAACATGCACATAAGAAATATAC [TGCATGCA_site842] | 7.97
ACAAATACAAAAAAAGGTACACACATAATATATTTA [XGTACX_site5515] | 7.04
TATCTTATAAACTCTGCACACATAATATATTAAATG [CACACA_site8587] | 9.1
ACGTTAGGCTTATTTGCACACTTGTATTAAAATTTT [CACACA_site4854] | 7.27
ATATTACAAATATAATGTACAAAATATAAATATGCA [XGTACX_site8106] | 6.85
AATGAAAAATGTATCGTTAAAGGGTATCTTAAGGAT [XGTACX_negctrl_site222] | 6.84
ATATTATAAAATAAAAGTACACAATTATATATATAT [XGTACX_site8812] | 8.6
TTTTGTAGTTTATAAATAAAAGAGAATATGGTGCTT [CACACA_negctrl_site413] | 7.7
ATATATTTTTGTAGTGTGCACGTTTATATGGTGAAA | 10.3
AGAATATCAAAATAAAGTACATTTATTATATATATG [XGTACX_site7100] | 7.15
TTTTGTTTTTAGTTTATACACACCATATTAATATAA [CACACA_site3102] | 7.27
AAGAATATATAGGACACACATACAATAATAAATATA [CACACA_site4119] | 7.25
TTTCTTTTTAAATAGGTGCATATTTTTATAAATATA | 11
TTAAAAATGAACATATGTACATATATATATATATAT [XGTACX_site7923] | 9.39
